Data from PubChem BioAssay (EPA / NIEHS).
Values joined by “and” are separate entries in the source; they are usually repeats but may differ in a detail not shown here. Equal values may be shown once. Inconclusive results are not listed. Some compounds were tested as several samples or in several runs, with calls that do not always agree. Active and inactive are the calls of the source. How the source made its calls, unless noted: active means hit-call score of the fitted dose curve at least 0.9, where 1 is the maximum; inactive means score below 0.9.

Assays:
DIO2 (gene 1734) = experiment: CCTE_GLTED_hDIO2: CCTE's human Deiodinase 2 (DIO2) Inhibition Assay, Great Lakes Toxicology and Ecology Division (GLTED) Lab (AID 2284050; active means hit-call score of the fitted dose curve at least 0.9, where 1 is the maximum)
Procedure, shortened: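 Cell-free human DIO2 enzyme was incubated with test chemical for 3 h; iodide liberated from substrate was then quantified by the Sandell-Kolthoff reaction (absorbance), run in triplicate. Loss of signal versus DMSO baseline indicated inhibition.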

DIO3 (gene 1735) = experiment: CCTE_GLTED_hDIO3: CCTE's human Deiodinase 3 (DIO3) Inhibition Assay, Great Lakes Toxicology and Ecology Division (GLTED) Lab (AID 2284055; active means hit-call score of the fitted dose curve at least 0.9, where 1 is the maximum;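 on AC50: potency is for inhibition seen as loss of released iodide signal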)
Procedure, shortened: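 Cell-free assay with human DIO3 enzyme produced by adenovirus expression; enzyme incubated with test chemical for 3 hours. Liberated iodide then measured by Sandell-Kolthoff absorbance; loss of signal versus DMSO baseline indicates inhibition, run in triplicate.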

[1] = CCTE_Shafer_MEA_acute_LDH: CCTE's Lactate Dehydrogenase Assay for Cytotoxicity in the Neural Acute Assay, Shafer Lab (AID 2284086; active means hit-call score of the fitted dose curve at least 0.9, where 1 is the maximum;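 further: active means LDH release rises above DMSO vehicle level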)
Procedure, shortened: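 Primary rat cortical neurons on 48-well MEA plates, treated on day 13 or 15 post-plating. After the 40-min recording with compound, medium LDH release was read by absorbance at 490 nm. Gain of signal was fitted against DMSO negative control.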

[2] = CCTE_Shafer_MEA_dev_burst_rate: CCTE's Neural Network Formation Assay for Burst Rate, Shafer Lab (AID 2284042);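 on AC50: potency for loss of burst rate below DMSO control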
Procedure, shortened: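 Developmental network assay measuring how 12-day exposure of rat cortical neuron cultures alters bursting on extracellular MEA recordings. Values are AUC of well-mean burst rate across four recording days, relative to DMSO vehicle.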

[3] = CCTE_Shafer_MEA_dev_bursting_electrodes_number: CCTE's Neural Network Formation Assay for Number of Bursting Electrodes, Shafer Lab (AID 2284043; active means hit-call score of the fitted dose curve at least 0.9, where 1 is the maximum;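 on AC50: potency is for loss of bursting electrodes relative to DMSO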)
Procedure, shortened: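 Primary rat cortical neurons plated on 16-electrode MEA wells, exposed from day 0 with compound renewed at DIV 5 and 9. Electrodes bursting ≥1 burst per 2 min counted on days 5, 7, 9 and 12; trapezoidal AUC across days, fitted for loss versus DMSO.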

[4] = CCTE_Shafer_MEA_dev_per_burst_interspike_interval: CCTE's Neural Network Formation Assay for Burst Interspike Interval, Shafer Lab (AID 2284044);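 on AC50: potency for a decrease of within-burst interspike interval below DMSO level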
Procedure, shortened: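 Readout is the average time between spikes inside single-electrode bursts, taken as a well mean across bursting electrodes. Cortical neurons from rat developed networks on MEA plates under continuous 12-day exposure; recordings on days 5, 7, 9 and 12 were integrated by trapezoidal AUC.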

[5] = CCTE_Shafer_MEA_dev_burst_duration_mean: CCTE's Neural Network Formation Assay for Mean Burst Duration, Shafer Lab (AID 2284045);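 on AC50: curve fitted for loss meaning shorter burst duration than DMSO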
Procedure, shortened: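 Primary rat cortical neurons on 48-well 16-electrode MEA plates, exposed from day 0 with renewal at DIV 5 and 9; spontaneous activity recorded on days 5, 7, 9, 12. Well-mean burst duration across bursting electrodes, collapsed as trapezoidal AUC; DMSO baseline.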

[6] = CCTE_Shafer_MEA_dev_interburst_interval_mean: CCTE's Neural Network Formation Assay for Mean Interburst Interval, Shafer Lab (AID 2284046);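 further: well-mean interburst interval of bursting electrodes as AUC over four recording days; curve fitted for decrease in interburst interval relative to DMSO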
Procedure, shortened: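 Network formation assay in primary rat cortical cultures, exposed from DIV 0 to 12. Mean interburst interval per well, integrated as AUC over four recordings.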

[7] = CCTE_Shafer_MEA_dev_inter_network_spike_interval_mean: CCTE's Neural Network Formation Assay for Mean Inter-network Spike Interval, Shafer Lab (AID 2284047);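 on AC50: potency for a decrease in mean inter-network spike interval below DMSO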
Procedure, shortened: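 Compound was given at plating to primary rat cortical neurons and renewed with full medium changes on DIV 5 and 9. Extracellular activity was recorded on days 5, 7, 9, 12; AUC values were fitted for loss relative to DMSO control.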

[8] = CCTE_Shafer_MEA_dev_network_spike_peak: CCTE's Neural Network Formation Assay for Mean Number of Electrodes in Network Spike, Shafer Lab (AID 2284049);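 on AC50: fitted for loss of signal meaning fewer electrodes in network spikes than DMSO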
Procedure, shortened: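 Network-spike peak electrode count from recordings on days 5, 7, 9 and 12 was combined as trapezoidal area under the curve. Rat cortical cultures were treated continuously from plating, with compound renewed at each feed (DIV 5, 9); fits versus DMSO.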

[9] = CCTE_Shafer_MEA_dev_spike_duration_mean: CCTE's Neural Network Formation Assay for Mean Spike Duration, Shafer Lab (AID 2284051);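 further: mean network spike duration pooled as area under curve over DIV 5 to 12 recordings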;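 on AC50: potency for a decrease in mean network spike duration versus DMSO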
Procedure, shortened: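 With DMSO as baseline, loss of mean network spike duration was scored from extracellular recordings of rat cortical neurons on MEA plates. Exposure spanned plating to DIV 12; the four recording days were collapsed into one AUC value.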

[10] = CCTE_Shafer_MEA_dev_network_spike_duration_std: CCTE's Neural Network Formation Assay for Standard Deviation of Network Spike Duration, Shafer Lab (AID 2284052);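 further: area under curve of spike duration SD across recording days 5 to 12; hits are decreases in network spike duration SD versus DMSO vehicle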
Procedure, shortened: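 Developing networks of rat cortical neurons were exposed over twelve days in vitro on 48-well MEA plates. Trapezoidal AUC of recordings (DIV 5–12) was analysed for signal loss relative to DMSO vehicle.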

[11] = CCTE_Shafer_MEA_dev_per_network_spike_spike_number_mean: CCTE's Neural Network Formation Assay for Mean Number of Spikes in a Network Spike, Shafer Lab (AID 2284053);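 on AC50: fitted as decrease in spikes per network spike relative to DMSO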
Procedure, shortened: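 First, rat cortical cells (1.5 x 10^5/well) were seeded onto MEA wells; second, dosing began at plating and was refreshed on DIV 5 and 9; finally, network-spike spike counts across DIV 5–12 were summarized as AUC.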

[12] = CCTE_Shafer_MEA_dev_per_network_spike_spike_percent: CCTE's Neural Network Formation Assay for Percent of Spikes in a Network Spike, Shafer Lab (AID 2284054)
Procedure, shortened: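 Rat primary cortical neurons were grown on 48-well MEA plates (16 electrodes/well), exposed from plating day 0 through day 12, with treatment renewed on DIV 5 and 9. Percent of spikes within 0.05 s network-spike peaks was measured, summarised as AUC across days 5, 7, 9, 12.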

[13] = UKN5_HCS_SBAD2_cell_viability: Viability Assessment in the University of Konstanz (UKN) Leist Lab Neurite Outgrowth Assay in human iPSC-derived immature Dorsal Root Ganglia Neurons (UKN5) (AID 2284056)
Procedure, shortened: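 iPSC-derived immature peripheral neurons (SBAD2) seeded on Matrigel with CHIR99021, SU5402 and DAPT, dosed 1 h later for 24 h. Viability from Hoechst H-33342 and calcein-AM live staining, high-content imaging; bidirectional fit versus DMSO.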

[14] = UKN5_HCS_SBAD2_neurite_outgrowth: University of Konstanz (UKN) Leist Lab Neurite Outgrowth Assay in human iPSC-derived immature Dorsal Root Ganglia Neurons (UKN5) (AID 2284070); details: actives raise or lower the signal
Procedure, shortened: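 Human iPSC-derived immature DRG neurons (SBAD2) on Matrigel with CHIR99021 (1.5 uM), SU5402 (5 uM), DAPT (5 uM); compounds added 1 h post-seeding for 24 h. Calcein-AM neurite area imaged; bidirectional fit vs DMSO.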

[15] = CCTE_Shafer_MEA_dev_mutual_information_norm: CCTE's Neural Network Formation Assay for Mutual Information Normalization, Shafer Lab (AID 2284091);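 on AC50: mutual information between electrodes summarised as area under curve across four recording days; potency is for a decrease in mutual information relative to DMSO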
Procedure, shortened: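 Primary rat cortical neurons on PEI-coated 48-well MEA plates, 1.5 x 10^5 cells/well, exposed from day 0 through day 12 with re-dosing at DIV 5 and 9. Mutual information between electrodes recorded days 5, 7, 9, 12; trapezoidal AUC, loss-of-signal fit versus DMSO.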

[16] = CCTE_Shafer_MEA_dev_correlation_coefficient_mean: CCTE's Neural Network Formation Assay for Mean Correlation Coefficient, Shafer Lab (AID 2284093);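 on AC50: well mean pairwise spike train correlation integrated as AUC over recording days 5 to 12; potency fitted for loss of correlation relative to DMSO vehicle wells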
Procedure, shortened: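 Extracellular firing from rat cortical networks on 48-well MEAs, DMSO-referenced, negative fitting direction. Compound present from plating to DIV12; mean pairwise correlation per well integrated over DIV5–12 recordings by trapezoidal AUC.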

[17] = CCTE_Shafer_MEA_dev_LDH: CCTE's Lactate Dehydrogenase Assay for Cytotoxicity in the Neural Network Formation Assay, Shafer Lab (AID 2284068; active means hit-call score of the fitted dose curve at least 0.9, where 1 is the maximum;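 further: exposure for twelve days from plating with re-dosing on DIV 5 and 9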)
Procedure, shortened: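 Developing rat cortical networks on MEA plates are exposed to compound for 12 days from plating. LDH activity is measured spectrophotometrically, with DMSO as baseline.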

[18] = CCTE_Shafer_MEA_dev_AB: CCTE's Alamar Blue Assay for Cytotoxicity in the Neural Network Formation Assay, Shafer Lab (AID 2284083; active means hit-call score of the fitted dose curve at least 0.9, where 1 is the maximum;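 further: resazurin reduction fluorescence as viability of cultured neurons; twelve days of exposure from plating with re-dosing on DIV 5 and 9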)
Procedure, shortened: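 Cytotoxicity companion to the developmental MEA: primary rat cortical neurons, 12-day exposure starting day 0, compound refreshed DIV 5 and 9; resazurin fluorescence, fitted against DMSO vehicle.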

Measured: AC50

CC(=O)NC1(c2cccc(F)c2)CCN(CC[C@@]2(c3ccc(Cl)c(Cl)c3)CN(c3ccccc3)C(=O)CO2)CC1
inactive: DIO3 (gene 1735) | [1]
active: DIO2 (gene 1734) 82.6 µM

CN1CCC[C@H]1c1cccnc1
active: [11] 6.37 µM
inactive: [2] | [3] | [4] | [5] | [6] | [7] | [8] | [9] | [10] | [12] | [13] | [14] | [15] | [16]

CCC(=C(c1ccc(O)cc1)c1ccc(OCCN(C)C)cc1)c1ccccc1
inactive: [1]
active: DIO2 (gene 1734) 35.2 µM | DIO3 (gene 1735) 58.4 µM

OCCC(F)(F)C(F)(F)C(F)(F)C(F)(F)C(F)(F)C(F)(F)F
inactive: [2] | [3] | [4] | [5] | [6] | [7] | [8] | [9] | [10] | [11] | [12] | [15] | [16]

CC(C)CCCCCCOC(=O)CCCCC(=O)OCCCCCCC(C)C
inactive: [1]

CCCCCCCCCCCCN1CCCC1=O
inactive: [1]
active: DIO2 (gene 1734) 138 µM | DIO3 (gene 1735) 87.8 µM

CN1CCN(c2ccccc2/C=C2\SCCN(c3ccc(Cl)c(Cl)c3)C2=O)CC1
inactive: DIO3 (gene 1735) | [1]
active: DIO2 (gene 1734) 104 µM

CCCOc1sc(C(=O)N2CCC(c3cc(CN)ccc3F)CC2)c(C)c1Br
inactive: [1]

CC1=C(/C=C/C(C)=C/C=C/C(C)=C/C(=O)O)C(C)(C)CCC1
active: [2] 4.01 µM | [6] 3.54 µM | [7] 0.319 µM | [8] 24.1 µM | DIO2 (gene 1734) 60.4 µM | [9] 10.1 µM | [10] 2.98 µM | [12] 26.9 µM | DIO3 (gene 1735) 34.7 µM | [17] 19 µM | [15] 7.47 µM | [16] 23.4 µM
inactive: [4] | [5] | [11] | [13] | [14] | [18]

NC(=O)N(O)[C@@H]1C=C[C@H](Oc2cccc(Oc3ccc(F)cc3)c2)C1
inactive: [1]
active: DIO2 (gene 1734) 36.5 µM | DIO3 (gene 1735) 30.5 µM

CC(C)(C)c1ccc(O)c(C(C)(C)C)c1
active: DIO2 (gene 1734) 159 µM | DIO3 (gene 1735) 96.5 µM

c1ccc2c(c1)ccc1ccccc12
inactive: [2] | [3] | [4] | [5] | [6] | [7] | [8] | [9] | [10] | [11] | [12] | [17] | [18] | [15] | [16]

OCCC(F)(F)C(F)(F)C(F)(F)C(F)(F)C(F)(F)C(F)(F)C(F)(F)C(F)(F)F
active: [3] 26 µM | [8] 24.2 µM | [17] 28.5 µM | [16] 23.4 µM
inactive: [2] | [4] | [5] | [6] | [7] | [9] | [10] | [11] | [12] | [18] | [1] | [15]

ClC1=C(Cl)C(Cl)(Cl)C(Cl)=C1Cl
active: DIO2 (gene 1734) 23.9 µM | DIO3 (gene 1735) 3.14 µM

CC[C@H](c1ccc(O)cc1)[C@@H](CC)c1ccc(O)cc1
inactive: [1]

CC(O)CO (centres undefined)
inactive: [2] | [3] | [4] | [5] | [6] | [7] | [8] | [9] | [10] | [11] | [12] | [18] | [15] | [16]

CC#C[C@]1(O)CC[C@H]2[C@@H]3CCC4=CC(=O)CCC4=C3[C@@H](c3ccc(N(C)C)cc3)C[C@@]21C
inactive: [2] | [5] | [6] | [7] | [10] | [1]
active: [2] 5.1 µM | [3] 2.8 µM and 15 µM | [4] 4.01 µM and 5.66 µM | [5] 2.98 µM | [6] 2.69 µM | [8] 2.53 µM and 22.2 µM | [9] 4.55 µM and 21.8 µM | [10] 8.66 µM | [11] 1.38 µM and 15 µM | [12] 3.55 µM and 23.1 µM | [17] 16.4 µM and 25.1 µM | [18] 16.5 µM and 25.4 µM | [15] 1.07 µM and 11.7 µM | [16] 6.26 µM and 22.2 µM

CCCCCCCCCCCCc1ccccc1S(=O)(=O)O
active: DIO2 (gene 1734) 72.2 µM | DIO3 (gene 1735) 40 µM
inactive: [1]

Cc1oc(-c2ccccc2)nc1CCOc1ccc(C[C@H](Nc2ccccc2C(=O)c2ccccc2)C(=O)O)cc1
active: DIO2 (gene 1734) 46.1 µM | DIO3 (gene 1735) 67.5 µM

c1ccc2cc3c(ccc4ccccc43)cc2c1
inactive: [2] | [3] | [4] | [5] | [6] | [7] | [9] | [10] | [11] | [12] | [17] | [18] | [15] | [16]
active: [8] 10 µM | DIO2 (gene 1734) 70 µM | DIO3 (gene 1735) 65.8 µM

Cc1cc(CCN2CCN(c3nsc4ccccc34)CC2)cc2c1NC(=O)CC2(C)C
inactive: [1]

c1ccc2c(c1)Cc1ccccc1-2
inactive: [2] | [3] | [4] | [5] | [6] | [7] | [8] | [9] | [10] | [11] | [12] | [17] | [18] | [15] | [16]

C=C(C)C(=O)OCCC(F)(F)C(F)(F)C(F)(F)C(F)(F)C(F)(F)C(F)(F)F
inactive: [2] | [3] | [4] | [5] | [6] | [7] | [8] | [9] | [10] | [11] | [12] | [17] | [15] | [16]

OC1CCC(C2CCCCC2)CC1 (centres undefined)
inactive: [1]

CCCCCCCCCCCCCC[N+](C)(C)C
active: DIO2 (gene 1734) 24.7 µM | DIO3 (gene 1735) 7.85 µM

O=C(O)c1ccccc1C(c1ccc(O)cc1)c1ccc(O)cc1
inactive: [1]
